Results on 17 compounds are retold here after ChEMBL document CHEMBL1961873, “Compounds: GSK PKIS; Assays: Nanosyn kinase panel” (2012).

As usually defined, the inhibition is the change of the read-out against control, counted positive when it falls.
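Also: value is the mean inhibition of RSK3 within GSK PKIS.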

Sequence of Ribosomal protein S6 kinase alpha-2 (Homo sapiens) (Q15349 whole entry): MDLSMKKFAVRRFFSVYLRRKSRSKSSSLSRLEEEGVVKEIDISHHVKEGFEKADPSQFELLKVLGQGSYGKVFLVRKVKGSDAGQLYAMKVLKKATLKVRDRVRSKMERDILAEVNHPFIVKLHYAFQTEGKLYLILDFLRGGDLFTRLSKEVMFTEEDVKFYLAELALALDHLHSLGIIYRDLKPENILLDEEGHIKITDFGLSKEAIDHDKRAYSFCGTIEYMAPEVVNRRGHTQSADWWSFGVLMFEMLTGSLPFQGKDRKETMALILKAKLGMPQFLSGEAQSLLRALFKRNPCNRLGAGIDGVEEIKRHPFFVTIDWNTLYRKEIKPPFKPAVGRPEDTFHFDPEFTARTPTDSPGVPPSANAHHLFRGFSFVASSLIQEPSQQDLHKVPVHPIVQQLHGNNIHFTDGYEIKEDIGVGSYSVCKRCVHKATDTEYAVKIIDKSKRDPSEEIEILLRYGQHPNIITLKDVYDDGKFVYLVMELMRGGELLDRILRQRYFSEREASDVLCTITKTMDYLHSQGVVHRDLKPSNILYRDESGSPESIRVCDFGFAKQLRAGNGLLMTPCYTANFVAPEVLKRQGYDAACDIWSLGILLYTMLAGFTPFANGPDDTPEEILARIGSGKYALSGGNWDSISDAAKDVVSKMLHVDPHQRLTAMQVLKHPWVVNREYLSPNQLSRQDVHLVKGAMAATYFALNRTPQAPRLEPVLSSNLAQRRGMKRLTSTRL

The assay has as its target Ribosomal protein S6 kinase alpha-2 (Homo sapiens) (UniProt Q15349). Conditions: at 1 µM.
Compound `c1cnn2ncc(-c3ccnc(NCCCN4CCOCC4)n3)c2c1` gave an inhibition of 3.97%.
The compound `FC(F)(F)CNc1nccc(-c2cnn3ncccc23)n1` registered an inhibition of 1.84%.
`CCS(=O)(=O)c1ccc(OC)c(Nc2ncc(-c3cccc(F)c3)o2)c1`: the inhibition came out at 5.22%.
The compound `COc1ccc(Nc2ncc(-c3ccccc3)o2)cc1OC` displayed an inhibition of 4.35%.
As to `Cc1nnc(-c2cccc(-c3ccc(C(=O)NCC4CC4)cc3)c2)o1`, the inhibition amounted to 2.85%.
The compound `COc1cc(N2CCN(C(C)C)CC2)ccc1Nc1nc(Nc2cccc3ncccc23)c2cc[nH]c2n1` gave an inhibition of 3.33%.
As for `Cn1c(-c2nonc2N)nc2cnccc21`, the inhibition was 41.4%.
Compound `CC1=C(C(=O)Nc2ccc3[nH]nc(C)c3c2)C(c2ccc(C(F)(F)F)cc2)CC(=O)N1` (configuration not stated) returned an inhibition of 9.89%.
With `CN1CCC(n2cnc(-c3ccc(F)cc3)c2-c2ccnc(NCCO)n2)CC1` the figure was 4.29%; with `COc1cc(Nc2ncc(-c3ccccc3)o2)cc(OC)c1`, 3.57%; with `CC1=C(C(=O)Nc2ccc3[nH]ncc3c2)C(c2ccc(F)cc2)N=C(c2ccc(C(F)(F)F)nc2)N1` (configuration not stated), 3.76%.
As to `Cc1ccc(-c2cc3c(NC(=O)C4CC4)ncnc3o2)cc1`, the inhibition turned out to be 2.3%.
As for `O=C1Nc2ccccc2/C1=C1\CCc2cc(O)ccc21`, the inhibition was determined as 42.1%.
The result for `CN(C)CCNC(=O)Nc1ccc(N(C)c2ccnc(Nc3ccc(CS(C)(=O)=O)cc3)n2)cc1` reads 4.06%; that for `CS(=O)(=O)CCNCc1ccoc1-c1ccc2ncnc(Nc3ccc(OCc4ccccc4)cc3)c2c1`, 1.14%.
As to `CS(=O)(=O)Nc1ccc(-c2ccc3c(NC(=O)C4CC4)n[nH]c3c2)cc1`, the inhibition was found to be 3.79%.
In the case of `O=C(Nc1n[nH]c2nnc(-c3cccnc3)cc12)C1CC1`, the inhibition stood at 1.89%.
